Test [1] has as its system Human papillomavirus type 1a protein E7 (residues 44-93). Put plainly: small molecules binding HPV E7 44-93 – biochemical, small-molecule microarray, residues 44-93, 635 nm fluorescence, primary screen (AID 1108).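 Also: E7 fragment applied at 1 µg/mL in TBST for 1 h at 4 C; score combines spot fluorescence with its signal to noise ratio.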 The conditions noted are these: fluorescence 635 nm, higher = more signal.
Test [2] in a line: hepatitis C replication reporter changes, two-sided – Huh7 cells, luciferase reporter, HCV replication inhibitor project, primary screen (AID 1109).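 Also: huh7 hepatoma cells harbouring a luciferase neomycin HCV replicon reporter; luciferase luminescence as measure of HCV replicon replication; test concentration not given here.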 The conditions noted are these: Huh7 HCV replicon luciferase reporter, 48 h; higher = more signal. Background: A reporter such as luciferase makes a cellular process visible.
Test [3] addresses Left-right determination factor 2 (Homo sapiens) (UniProt O00292). Put plainly: small molecules binding LEFTY2 protein – biochemical, small-molecule microarray, 635 nm fluorescence scan, primary screen (AID 1110). The note with it: higher = more signal.
The target of test [4] is Calmodulin-1 (Homo sapiens) (UniProt P0DP23). Description: small molecules binding calmodulin-1 with EGTA – biochemical, small-molecule microarray, Cy5-labelled CALM1, profiling panel (AID 1111).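 Also: labelled calmodulin applied in Tris saline Tween buffer holding calcium plus EGTA and DTT.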 The note with it: Cy5-CALM1 binding fluorescence, higher = more signal.
Test [5] has the same target. Put plainly: small molecules binding Ca-loaded calmodulin-1 – biochemical, small-molecule microarray, Cy5-labelled CALM1, plus calcium, artefact control for SMM control-protein annotation, profiling panel (AID 1112).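 Also: score merges spot fluorescence with signal to noise from triplicate slides.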 The note with it: Cy5-CALM1 binding fluorescence, higher = more signal.
A short description of test [6]: probe aWnt5a binding to arrayed compounds – biochemical, biotinylated probe, 635/667 nm fluorescence, primary screen (AID 1113).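 Also: score merges 667 nm fluorescence intensity with signal-to-noise per printed feature.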 The conditions noted are these: small-molecule microarray, higher = more signal.
Test [7] in a line: probe aShh binding to arrayed compounds – biochemical, biotinylated probe, 635/667 nm fluorescence, primary screen (AID 1114).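 Also: probe is biotin-labelled aShh protein from a stem cell growth factor screen; measures binding of labelled protein to compounds printed on the slide; score merges feature fluorescence at 667 nm with signal-to-noise.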 The conditions noted are these: small-molecule microarray, higher = more signal.
Test [8] can be described thus: probe aNog binding to arrayed compounds – biochemical, biotinylated probe, 635/667 nm fluorescence, primary screen (AID 1115).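 Also: probe is biotinylated aNog protein used at 0.15 µg/mL for 1 h at 4 C; z-score combines 667 nm fluorescence of each spot with its signal to noise.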 The conditions noted are these: small-molecule microarray, higher = more signal.
Test [9] concerns the target Torsin-1A-interacting protein 1 (Homo sapiens) (UniProt Q5JTV8). Description: compound microarray binding of lysate hLAP1 – cell lysate, small-molecule microarray, COS7 lysate, 635/667 nm fluorescence, primary screen (AID 1116). The conditions noted are these: 635 nm fluorescence, higher = more signal.
For test [10], the target named is Alpha-bungarotoxin (Bungarus multicinctus) (UniProt P60615). Put plainly: compounds binding labelled alpha-BTX control protein – biochemical, small-molecule microarray, Alexa647 label, 635/667 nm fluorescence, artefact control for SMM control protein annotation, profiling panel (AID 1117). The conditions noted are these: alpha-BTX-A647 binding fluorescence, higher = more signal.
Sequence of Alpha-bungarotoxin (Bungarus multicinctus) (P60615 whole entry, looked up): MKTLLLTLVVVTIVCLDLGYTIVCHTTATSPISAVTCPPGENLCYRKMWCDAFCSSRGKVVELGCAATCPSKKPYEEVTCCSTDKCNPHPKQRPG

The target in another test is Albumin (Bos taurus) (UniProt P02769). Put plainly: compounds binding labelled BSA control protein – biochemical, small-molecule microarray, Alexa647 label, 635/667 nm fluorescence, artefact control for SMM control protein annotation, profiling panel (AID 1118).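 Also: score merges 667 nm emission intensity and signal-to-noise per printed compound spot.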 The note with it: BSA-A647 binding, fluorescence 635 nm, higher = more signal.
Sequence of Albumin (Bos taurus) (P02769 whole entry, looked up): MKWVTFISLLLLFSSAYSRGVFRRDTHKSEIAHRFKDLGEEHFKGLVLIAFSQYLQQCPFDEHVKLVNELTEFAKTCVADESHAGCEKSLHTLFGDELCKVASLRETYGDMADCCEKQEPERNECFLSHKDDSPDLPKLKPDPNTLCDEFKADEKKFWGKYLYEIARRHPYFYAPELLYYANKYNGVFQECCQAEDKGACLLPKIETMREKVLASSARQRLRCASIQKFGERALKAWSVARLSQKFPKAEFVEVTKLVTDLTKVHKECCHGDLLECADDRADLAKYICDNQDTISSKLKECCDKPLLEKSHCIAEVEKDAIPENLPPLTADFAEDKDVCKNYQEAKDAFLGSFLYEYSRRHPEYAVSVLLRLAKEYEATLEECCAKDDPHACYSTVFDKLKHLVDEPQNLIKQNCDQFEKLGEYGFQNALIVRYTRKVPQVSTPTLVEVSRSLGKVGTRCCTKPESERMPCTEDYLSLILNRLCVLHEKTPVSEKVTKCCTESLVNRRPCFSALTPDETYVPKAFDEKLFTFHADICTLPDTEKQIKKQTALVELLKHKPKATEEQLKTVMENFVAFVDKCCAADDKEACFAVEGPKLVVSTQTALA
Test [11] can be described thus: probe aXIP binding to arrayed compounds – biochemical, NeuroSMM set, 635/667 nm fluorescence, primary screen (AID 1119).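 Also: probe is the protein aXip251-270 applied at 1 µg/mL to compound-printed slides; binding of probe to printed compounds measured as 667 nm fluorescence plus signal to noise.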 The note with it: small-molecule microarray, higher = more signal, called active from +8 up or from −8 down.
A short description of test [12]: probe aNOTCH3 binding on compound microarray – biochemical, small-molecule microarray, 635/667 nm fluorescence, primary screen (AID 1120).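 Also: probe is a biotin-tagged antibody raised against NOTCH3 rather than NOTCH3 protein; score merges spot fluorescence near 667 nm with spot signal to noise.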 The note with it: higher = more signal.
The nature of test [13]: probe aNOTCH2 binding on compound microarray – biochemical, small-molecule microarray, 635/667 nm fluorescence, primary screen (AID 1121).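 Also: score merges feature fluorescence read at 667 nm with its signal to noise.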 The note with it: higher = more signal.
For test [14], the target named is Carbonic anhydrase 2 (Homo sapiens) (UniProt P00918). Description: compounds binding carbonic anhydrase 2 – biochemical, small-molecule microarray, Alexa647-labelled CAII, profiling panel (AID 1122). The conditions noted are these: CAII-A647 binding fluorescence, higher = more signal.
Test [15] in a line: COS7 lysate on small-molecule microarray, probe aHis, 635 nm (AID 1123).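 Also: z-score combines 667nm fluorescence intensity with signal-to-noise per printed compound spot.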 The conditions noted are these: COS7 cell lysate, fluorescence, higher = more signal.
Test [16] in a line: probe aLAP1 signal on lysate-treated microarray – cell lysate, small-molecule microarray, COS7 lysate, primary screen (AID 1124).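 Also: lysate comes from COS7 cells expressing LAP1 and is applied at 0.3 µg/mL; score merges spot fluorescence near 667 nm with signal-to-noise over triplicate slides.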 The note with it: probe aLAP1, fluorescence, higher = more signal.
The next test has as its system Sam68 (KHDRBS1). Put plainly: compounds binding KHDRBS1 protein – biochemical, small-molecule microarray, 635 nm fluorescence, primary screen (AID 1125).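 Also: score merges 667 nm channel intensity with signal to noise over triplicate slides.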 The conditions noted are these: higher = more signal.
For test [17], the system named is Chordin-like protein 2 (CHRDL2). Description: compounds binding chordin-like 2 – biochemical, small-molecule microarray, 635 nm fluorescence, primary screen (AID 1126).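 Also: printed compound slides probed with Chrdl2 protein at 4 µg/mL for 1 h at 4 C; score merges 667 nm emission intensity with signal to noise over three replicate slides.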 The conditions noted are these: fluorescence 635 nm, higher = more signal.
Test [18] concerns the target Concanavalin-A (Canavalia ensiformis) (UniProt P02866). Description: compounds binding concanavalin A lectin – biochemical, small-molecule microarray, Alexa647 label, 635 nm, artefact control for SMM control protein annotation, primary screen (AID 1127).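 Also: z combines 667 nm emission intensity with signal-to-noise across three replicate slides.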 The note with it: ConA-A647 binding fluorescence, higher = more signal.

The source made the active and inactive calls.

In PubChem BioAssay one finds composite z-score, z-score and composite Z-score data, which are given here for six molecules.

Sequence of Concanavalin-A (Canavalia ensiformis) (P02866 whole entry, looked up): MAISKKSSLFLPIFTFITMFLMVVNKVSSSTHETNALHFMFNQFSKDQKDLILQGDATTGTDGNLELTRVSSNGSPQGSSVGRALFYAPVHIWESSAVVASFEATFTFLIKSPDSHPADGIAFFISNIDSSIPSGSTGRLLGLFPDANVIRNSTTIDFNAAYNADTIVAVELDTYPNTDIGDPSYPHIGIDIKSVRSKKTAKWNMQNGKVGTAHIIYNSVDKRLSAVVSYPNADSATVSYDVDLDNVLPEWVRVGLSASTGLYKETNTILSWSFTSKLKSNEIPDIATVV
Sequence of Torsin-1A-interacting protein 1 (Homo sapiens) (Q5JTV8 whole entry, looked up): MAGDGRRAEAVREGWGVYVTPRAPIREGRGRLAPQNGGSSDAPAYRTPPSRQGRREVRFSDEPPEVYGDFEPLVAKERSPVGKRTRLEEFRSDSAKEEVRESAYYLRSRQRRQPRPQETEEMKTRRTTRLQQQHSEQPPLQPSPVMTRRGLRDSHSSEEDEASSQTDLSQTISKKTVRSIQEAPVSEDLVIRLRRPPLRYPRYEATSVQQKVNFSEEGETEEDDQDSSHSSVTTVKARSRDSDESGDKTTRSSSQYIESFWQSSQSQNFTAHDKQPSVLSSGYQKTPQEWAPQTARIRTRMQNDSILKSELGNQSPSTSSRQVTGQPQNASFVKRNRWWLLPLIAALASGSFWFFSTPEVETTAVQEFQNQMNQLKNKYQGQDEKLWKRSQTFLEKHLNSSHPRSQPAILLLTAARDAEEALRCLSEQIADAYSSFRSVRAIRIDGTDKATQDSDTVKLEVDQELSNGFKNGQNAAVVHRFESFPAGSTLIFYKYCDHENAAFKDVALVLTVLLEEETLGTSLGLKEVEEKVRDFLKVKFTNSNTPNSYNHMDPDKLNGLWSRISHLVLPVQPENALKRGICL
Sequence of Left-right determination factor 2 (Homo sapiens) (O00292 whole entry, looked up): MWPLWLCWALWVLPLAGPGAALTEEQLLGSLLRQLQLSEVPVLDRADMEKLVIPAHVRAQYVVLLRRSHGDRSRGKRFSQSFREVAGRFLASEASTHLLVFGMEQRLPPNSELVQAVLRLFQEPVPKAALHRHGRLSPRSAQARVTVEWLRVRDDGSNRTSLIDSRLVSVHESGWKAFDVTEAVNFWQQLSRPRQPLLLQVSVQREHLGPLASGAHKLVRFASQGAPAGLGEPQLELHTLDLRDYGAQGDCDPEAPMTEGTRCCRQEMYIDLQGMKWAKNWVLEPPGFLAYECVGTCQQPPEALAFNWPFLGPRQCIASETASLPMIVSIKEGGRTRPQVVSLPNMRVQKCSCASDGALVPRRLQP

On to `COc1ccc(O[C@H]2C=C[C@@H](C#Cc3ccccc3)O[C@@H]2CO)cc1`, for which the composite z-score in [1] was 0.342; in test [3], -0.0192; in [4], 1.42; in [5], 0.493; in [6], -0.124; in [7], 0.0048. Moreover, the composite z-score is -0.0428 in [8]; 0.158 in test [9]; 0.439 in [10]; 0.271 in the test with Albumin (Bos taurus); -0.0932 in test [12]; 0.113 in test [13]. In addition, the composite z-score in test [14] was 0.314; in [15], 0.962; in [16] it was 0.0803; in the test on Sam68 (KHDRBS1) it was -0.006; in [17], 0.176; in test [18] it was 0.869. Besides, the z-score in test [2] was -2.17. For the same molecule, the composite Z-score in test [11] is 0.446 (inactive).
In the case of `COC(=O)[C@@H]1CC[C@H](C)[C@@H](c2ccc(Br)cc2)N1C[C@H](O)CN=[N+]=[N-]`, the composite z-score is 0.0343 in test [1]; 0.346 in test [3]; 0.0364 in test [4]; 0.123 in test [5]; 0.14 in test [6]; -0.0243 in [7]. Further, the composite z-score was -0.183 in test [8]; -0.133 in [9]; 0.426 in test [10]; 0.0539 in the test with Albumin (Bos taurus); -0.0219 in test [12]; -0.12 in test [13]. The composite z-score in [14] is -0.109; in test [15], 0.653; in test [16] it was 0.475; in the test with Sam68 (KHDRBS1) it was -0.0747; in test [17], 0.101; in test [18], -0.35. Besides, in [2], the z-score was -0.0104. In test [11], the composite Z-score was 0.486 (inactive).
As to `COC(OC)[C@@H](C)[C@H](OC)[C@@H](C)[C@H](OC)c1ccccc1`, the composite z-score in test [1] is -0.567; in test [3], 0.4; in test [4], -1.15; in test [5] it was -0.647; in [6], -0.225; in [7], -0.273. The composite z-score in test [8] was 0.108; in test [9], 0.0678; in [10], -0.0469; with Albumin (Bos taurus), -0.355; in test [12], -0.0647; in test [13], -0.15. Besides, the composite z-score in [14] is -0.552; in test [15], -0.729; in test [16], -0.266; in the test with Sam68 (KHDRBS1) it was -1.16; in test [17] it was 0.473; in test [18] it was -0.18. This molecule displayed a z-score in test [2] of 0.928. In addition, the composite Z-score in test [11] is 0.273 (inactive).
As to `CCOC(=O)[C@H](CC(C)C)NC(=O)CCC1CC(OC(=O)NCc2ccc3c(c2)OCO3)CC2(CCCC(COC(=O)NCc3ccccc3)O2)O1` (stereo not given in full), the composite z-score in [1] was 1.37; in [3], 0.355; in test [4], 0.562; in test [5], -0.158; in test [6] it was 0.0799; in test [7], -0.153. The composite z-score is -0.074 in [8]; 0.137 in [9]; 0.461 in test [10]; 0.646 in the test with Albumin (Bos taurus); -0.226 in test [12]; -0.146 in [13]. The composite z-score is 0.198 in test [14]; 1.25 in test [15]; -0.118 in test [16]; 1.19 in the test with Sam68 (KHDRBS1); 0.161 in [17]; 1.01 in [18]. In test [2], the z-score is -0.0695. The composite Z-score in test [11] is 1.09 (inactive).
As for `CC[C@@H](c1ccccc1)n1c(=O)n2n(c1=O)[C@H]1[C@H](O)[C@@H]3O[C@@H]3C(=NOCc3ccccc3)[C@H]1CC2`, the composite z-score was 0.502 in test [1]; 0.244 in test [3]; 0.207 in test [4]; -0.258 in [5]; -0.107 in test [6]; -0.0146 in test [7]. For the same molecule, the composite z-score was -0.0606 in [8]; -0.0058 in test [9]; 0.919 in test [10]; 0.536 with Albumin (Bos taurus); 0.0306 in test [12]; -0.203 in test [13]. The composite z-score in test [14] is 0.178; in [15], 0.423; in test [16], -0.502; with Sam68 (KHDRBS1), 0.0843; in test [17], 0.283; in test [18], 0.966. The z-score in [2] is -4.13. The composite Z-score in [11] is -0.558 (inactive).
Turning to `CC(=O)OC[C@H]1O[C@H](CC=NOC[C@@H](O)[C@H]2O[C@@H]3OC(C)(C)O[C@@H]3[C@H]2O)C=C[C@@H]1OC(C)=O`, the composite z-score was 0.836 in [1]; 0.439 in test [3]; 0.699 in [4]; 0.249 in [5]; -0.0735 in test [6]; 0.179 in [7]. The composite z-score in test [8] is -0.189; in test [9], 0.51; in test [10], 1.32; in the test with Albumin (Bos taurus), 0.846; in [12], 0.116; in test [13], -0.0934. Further, the composite z-score in [14] is 0.298; in test [15], 0.548; in test [16], 0.79; in the test with Sam68 (KHDRBS1) it was 0.883; in [17], 0.0166; in test [18], 0.976. For the same molecule, the z-score in test [2] was -0.041. The composite Z-score in test [11] is 0.0765 (inactive).
